# Compound activity (PubChem BioAssay)
# In the library only some 5.4% were active in any assay of this set; here they are far more common.
# FMDV antiviral: antivirals against foot and mouth disease virus; Potency, µM (highest dose often 57.9 µM), for inactives: at the highest dose activity change, negative = inhibition, actives largely listed as inhibitors; AID 1159524; FMDV antiviral cell-based qHTS; actives 1.2% (n = 410,000); calls by dose curve; tested in HEK293T cells; also: read-out not given here; nearly all actives have a fitted effect of over 45% in size
# LASV entry inh: inhibitors of Lassa virus binding or cell entry; Potency, µM (titrated, usually from 37.9 µM), without a hit: top-dose activity change, negative = inhibition, most hits filed as inhibitors; AID 540256; actives 1.2% (n = 300,000); Lassa virus pseudotype entry inhibition, cell reporter; calls by dose curve; tested in HEK293 cells; also: nearly all actives have a fitted effect of over 50% in size
# Sm TGR block: S. mansoni TGR enzyme inhibition; Q962Y6; Potency, µM (doses to about 114 µM), for inactives: at the highest dose activity change, negative = inhibition, hits mostly inhibitors; actives 3% (n = 360,000); purified TGR, DTNB reduction, TNB absorbance 405 nm; active = well fitted inhibition curve with a large enough effect; inconclusive = small, poorly fitted or top-dose-only effect; inactive = no such curve, though single readings can be large or run the other way; also: nearly all actives have a fitted effect of over 60% in size
#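 TGR 20 nM + NADPH 100 uM (dispensed conc.), cpd preinc 15 min RT; start with NADPH (500 uM addition) then DTNB (15 mM addition). Kinetic TNB absorbance, 405 nm filter. Four-parameter Hill fit across titration.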
# MARV entry inh: inhibitors of Marburg virus binding or cell entry; Marburg virus pseudotyped entry inhibition, cell reporter; Potency, µM (series often up to 37.8 µM), for inactives: at the top dose activity change, negative = inhibition, actives largely listed as inhibitors; actives 1.8% (n = 300,000); AID 540276; calls by dose curve; tested in HEK293 cells
# VACV mCherry inh: inhibitors of vaccinia virus infection (mCherry reporter signal) | Vaccinia virus mCherry reporter infection, fluorescence | Potency, µM (series often up to 36.5 µM), for the others: at the highest dose activity change, negative = inhibition, hits mostly inhibitors | actives 0.63% (n = 310,000); calls by dose curve; tested in A549 cells; also: nearly all actives have a fitted effect of over 35% in size
# VACV Venus inh: vaccinia inhibition (Venus reporter); Vaccinia virus Venus reporter expression, fluorescence; Potency, µM (top dose mostly 36.5 µM), without a hit: top-dose activity change, negative = inhibition, hits mostly inhibitors; actives 0.46% (n = 330,000); calls by dose curve; tested in A549 cells; also: nearly all actives have a fitted effect of over 30% in size
# An asterisk follows results filed as active; i = inactive; ? = inconclusive; nt = no result shown; [ ] = dose if it differs, or a comment. % is scaled to controls: 0 for no effect and ±100 for the full control effect; potency is read from the fitted curve at half-maximal effect.
SMILES,FMDV antiviral,LASV entry inh,Sm TGR block,MARV entry inh,VACV mCherry inh,VACV Venus inh
CCOC(=O)c1ccc(N2Cc3ccccc3C2=NC(=O)c2cccs2)cc1,8.2%,10µM*,-4.9%,?,-24.2%,-26.3%
Nc1ccc(C23CC4CC(CC(CO)(C4)C2)C3)cc1,13.3%,6.1%,12.6%,12.6%,nt,nt
CCN(CC)C(=O)Cn1c(SCCOc2ccc(Cl)cc2)nc2ccccc21,-17.4%,-6.8%[46.1 µM],0.5%,8.4%[46.1 µM],-13.4%,-13.7%
CC(C)(C)NC(=S)NNC(=O)[C@H]1C[C@@H]1c1ccccc1,65.6%,0.891µM*,-6.3%,18.2%[46.1 µM],i,-1.7%
Cc1ccc(C)c(-c2nnc(NC(=O)c3ccc([N+](=O)[O-])o3)o2)c1,-12.9%,?,35.5µM*,-16.2%,?,?
Nc1nc(-c2ccccc2)c(-c2ccc([N+](=O)[O-])cc2)s1,?,nt,7.3%,nt,22.4µM*,?
Cc1ccc([N+](=O)[O-])c2c1C(N1CCCC1)C(C)(C)O2 (stereo unspecified),-6.0%,nt,56.2µM*,nt,nt,nt
OC(CN1CCNCC1)Cn1c2ccccc2c2ccccc21 (stereo unspecified),-24.0%,nt,0.0%,nt,nt,nt
Cc1cccc(C(=O)Nc2nnc(S(=O)(=O)N3c4ccccc4CC3C)s2)c1 (stereo unspecified),-22.1%,-3.4%[46.1 µM],-4.7%,nt,-16.0%,-29.0%
CC(=O)c1ccc(OCc2cc(C(=O)N3CCC[C@H]3CO)no2)cc1,11.4%,nt,50.1µM*,nt,nt,nt
Cc1ccc(Nc2cc(C)nn2-c2nc(C)cc(=O)[nH]2)cc1,3.55µM*,1.58µM*,-0.6%,2.82µM*,2.24µM*,?
Cc1occc1-c1nnc(SCc2cc(=O)n3cc(Br)ccc3n2)n1C,-21.3%,?,44.7µM*,-1.0%,nt,nt
CC(=O)c1cccc(NC(=O)Cc2ccc(NC(=O)N3CCCCc4ccccc43)cc2)c1,-27.3%,18.7%[46.1 µM],-1.1%,nt,-15.7%,-6.0%
Cc1ccc(CNC(=O)CSCc2ccccc2)cc1,28.0%,10.4%,0.8%,2.1%,nt,nt
CC(=O)c1ccc(N2CCN(c3ncnc4c3c(-c3ccccc3)cn4-c3ccc(C)c(Cl)c3)CC2)cc1,-7.6%,18.3%[46.1 µM],-2.7%,nt,-3.6%,-9.1%
CC1=C(C(=O)Nc2ccccc2)C(c2ccc(C(=O)O)cc2)n2nc(SCC(=O)c3ccc(C)cc3)nc2N1 (stereo unspecified),47.5%,1.5%[46.1 µM],1.2%,nt,-13.3%,-0.1%
O=C(CNCCc1ccccc1)Nc1ccc(C(=O)N2CCCCC2)cc1,15.8%,1.6%[46.1 µM],1.8%,10.9%[46.1 µM],-15.4%,-18.0%
CC(C)c1ccc(NC(=O)Cn2c(=O)n(Cc3nc(-c4ccccc4)no3)c(=O)c3cc4c(cc32)OCO4)cc1,-4.7%,21.9%[46.1 µM],-1.2%,nt,-10.5%,-5.2%
O=Cc1cn(Cc2cccc([N+](=O)[O-])c2)c2ccccc12,-28.0%,0.631µM*,-14.8%,0.82µM*,i,-7.2%
O=C(CSc1nc2nc3c(cc2c(=O)n1-c1ccccc1)CCCC3)Nc1cccc2ccccc12,-22.0%,4.2%,5.8%,?,-2.4%,-13.4%
COc1cccc(N2CCN(C(=O)c3cc4cc5cc(C)ccc5nc4s3)CC2)c1,-15.5%,12.8%[46.1 µM],1.5%,nt,-12.4%,-2.7%
COc1cc(NC(=O)c2cnc(N)o2)cc(C(=O)Nc2cccc(C(F)(F)F)c2)c1,17.8µM*,nt,0.0%,nt,-26.0%,?
Cc1ccc(-c2nnc(-c3ccc(Br)cc3)o2)o1,26.8%,-7.5%,-7.9%,?,nt,nt
CCOC(=O)c1ccc2c(c1)nc(COc1ccc3ccccc3c1)n2CC,-15.7%,?,-2.7%,4.61µM*,-29.4%,-14.8%
CCOc1cccc(C2C(C(=O)c3ccc(C)o3)=C(O)C(=O)N2CCCn2ccnc2)c1 (stereo unspecified),2.9%,9.4%,?,9.2%[46.1 µM],i,-2.0%
SMILES,FMDV antiviral,LASV entry inh,Sm TGR block,MARV entry inh,VACV mCherry inh,VACV Venus inh
O=C(CCS(=O)(=O)c1ccccc1)Nc1nc(-c2ccc(F)cc2)cs1,?,2.2%,29.3%,?,12.6µM*,?
Cc1cccc(NC(=O)C(Cc2ccccc2)n2cccc2)c1C (stereo unspecified),-13.2%,nt,8.4%,0.3%[46.1 µM],-3.9%,1.0%
CCOC(=O)[C@]12Cc3cc(OC)ccc3[C@H]1N(Cc1ccccc1)C(=O)c1cc(F)c(F)cc12,-18.1%,nt,nt,nt,i,-26.0%
CCc1ccc(N2CC(C(=O)N/N=C/c3ccccc3OC)CC2=O)cc1 (stereo unspecified),3.3%,?,-1.2%,1.2%[46.1 µM],-23.5%,-18.6%
Cc1oc(-c2ccccc2F)nc1CS(=O)CC(=O)NC(C)C (stereo unspecified),14.7%,9.2%[46.1 µM],14.1µM*,?,-3.3%,-8.8%
O=S(=O)(Nc1ccc(Cl)cc1NS(=O)(=O)c1ccccc1)c1ccccc1,-21.4%,-2.2%[46.1 µM],nt,4.3%[46.1 µM],-3.8%,-23.1%
COc1ccccc1-n1cc(CN2CCC3(CCC(CNC(=O)c4ccccc4)O3)CC2)cn1 (stereo unspecified),16.2%,nt,nt,nt,i,0.8%
Cc1ccc2c(c1)C(c1ccc(F)cc1)N(C(=O)C(C)C)CC(=O)N2 (stereo unspecified),8.91µM*,13.4%[46.1 µM],2.7%,5.7%[46.1 µM],-25.4%,-11.9%
COc1ccc(Cl)cc1NC(=O)CN1C(=O)CSc2ccc(S(=O)(=O)N3CCCC3)cc21,-5.4%,13.6%[46.1 µM],-9.0%,nt,-2.4%,-0.8%
COC(=O)CSC1=C(C#N)C(=O)NC(c2ccccc2)S1 (stereo unspecified),7.94µM*,-18.9%,?,19.0%,nt,nt
O=C1/C(=C/c2ccco2)N=C(N2CCCCC2)N1c1ccccc1,-25.7%,9.5%,44.7µM*,8.4%,-13.9%,2.5%
Cc1cccc(N(CC(=O)NCCSc2nc3ccccc3s2)S(=O)(=O)c2ccccc2)c1,nt,nt,-11.5%,-6.8%,nt,nt
CCN(CC(O)Cn1c2ccccc2c2ccccc21)S(=O)(=O)c1ccc(F)cc1 (stereo unspecified),28.2µM*,-3.1%,2.5%,?,nt,nt
CC(=O)N(/N=C1\Sc2ccccc2C1=O)c1ccccc1C,10.8%,?,11.1%,?,-6.5%,0.0%
Cc1cccc(N2CCN(C(=O)CC(NC(=O)c3ccccc3Cl)c3ccccc3)CC2)c1C (stereo unspecified),-9.7%,?,0.9%,11.6µM*,i,-21.9%
CC(=O)Nc1sc(N/N=C/c2ccccc2F)nc1-c1ccc(C)cc1,74.1%,nt,31.6µM*,-8.6%,nt,nt
CC(C)(C)c1ccc(COn2c(=O)c(-c3ccco3)[n+]([O-])c3ccccc32)cc1,-3.5%,-7.1%,17.8µM*,?,nt,nt
C/C(=N\NC(=O)COc1ccc(C(C)(C)C)cc1)c1ccc(N2CCOCC2)cc1,-9.4%,1.3µM*,12.4%,13.0%,nt,nt
COC(=O)[C@]12C[C@@H]3CCN(C(=O)N[C@@H]1c1ccccc1)[C@@]32C,nt,?,nt,75.7%[14.2 µM],nt,nt
